Structures can show the parent of a compound that is named as a salt. ± gives the standard deviation of the averaged measurements.
What follows are compounds tested on E. coli TESEC Mtb Alr (assay: growth (OD600 after 10 h); higher = more growth (less inhibition)). Settings: arabinose 100 nM; compound 0.1 mM; raw OD600 reference: median of DMSO wells 0.413, cell-free background 0.052.
Method: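 TESEC Mtb Alr E. coli (ΔaraC ΔtolC ΔentC Δalr ΔdadX, arabinose-inducible Mtb Alr) or the Alr+ wild-type control strain, grown in defined M9-fructose medium without D-alanine in 96-well plates with Prestwick library compounds at 0.1 mM and 1% DMSO. Low Alr induction is 0.1 µM arabinose and high induction is 10 mM arabinose.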

SMILES	growth
CC1(C)O[C@@H]2C[C@H]3[C@@H]4C[C@H](F)C5=CC(=O)C=C[C@]5(C)[C@@]4(F)[C@@H](O)C[C@]3(C)[C@]2(C(=O)CO)O1 [Fluocinolone acetonide]	0.409 ± 0.0053
O=C1CC[C@@H](C(=O)N2CSC[C@H]2C(=O)O)N1 [Pidotimod]	0.42 ± 0.011
Cc1cc(NS(=O)(=O)c2ccc(N)cc2)no1 [Sulfamethoxazole]	0.432 ± 0.013
CN(Cc1cnc2nc(N)nc(N)c2n1)c1ccc(C(=O)N[C@@H](CCC(=O)O)C(=O)O)cc1 (racemic) [Amethopterin (R,S)]	0.244 ± 0.13
CN(C)CCCN1c2ccccc2CCc2ccc(Cl)cc21 [Clomipramine hydrochloride]	0.4115 ± 0.0024
CN1CCN2c3ccccc3Cc3ccccc3C2C1 (stereo unspecified) [Mianserine hydrochloride]	0.424 ± 0.0035
CCCN(CCC)C(=O)C(CCC(=O)O)NC(=O)c1ccccc1 (stereo unspecified) [Proglumide]	0.415 ± 0.021
CCCCOc1ccc(CC(=O)NO)cc1 [Bufexamac]	0.4 ± 0.018
CC(C)CC(=O)N[C@H](C(=O)N[C@H](C(=O)N[C@@H](CC(C)C)[C@@H](O)CC(=O)N[C@@H](C)C(=O)N[C@@H](CC(C)C)[C@@H](O)CC(=O)O)C(C)C)C(C)C [Pepstatin A]	0.412 ± 0.005
CO[C@@]1(NC(=O)C2SC(=C(C(N)=O)C(=O)O)S2)C(=O)N2C(C(=O)O)=C(CSc3nnnn3C)CS[C@@H]21 (stereo partly specified) [Cefotetan]	0.0461 ± 0.00061
CC[N+](CC)(CC)CCC(O)(c1ccccc1)C1CCCCC1 (stereo unspecified) [Tridihexethyl chloride]	0.417 ± 0.0044

From the supplement of paper PMC9262897, “Low-cost anti-mycobacterial drug discovery using engineered E. coli” (Nature Communications, 2022)
